The list is not random: actives were taken first. Their share in the collection is about 8.7%.
BAZ2B block = blocks human BAZ2B | Q9UIF8 | AlphaScreen BAZ2B-H3K14Ac peptide displacement | Potency, µM (series often up to 114 µM), hits mostly inhibitors | 360,000 compounds, 4.4% hits; note: nearly all actives have a fitted effect of over 60% in size
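BAZ2B (50 nM) with biotin-H3(5-23)K14Ac peptide (50 nM) in PBS pH 7.4, 0.01% Tween-20, preformed 30 min, then compound 30 min at room temperature; top concentration 110uM. AlphaScreen streptavidin donor/nickel chelate acceptor beads (10 ug/mL final), 20 min dark, signal read.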
G9a block = blocks human histone lysine methyltransferase G9a; Q96KQ7; G9a H3K9 monomethylation, AlphaScreen, 2 h; Potency, µM (titrated, usually from 102 µM), usual class: inhibitors; 350,000 compounds, 8.8% hits; note: nearly all actives have a fitted effect of over 75% in size
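Quantitative HTS format: methyltransferase activity on a biotin-tagged H3K9 peptide is measured by AlphaScreen, using a rabbit anti-monomethyl-H3K9 antibody with streptavidin donor and anti-IgG acceptor beads. Final levels are 20 nM enzyme, 500 nM peptide, 20 uM SAM; 2 h RT.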
Sfp inh = inhibitors of Bacillus subtilis Sfp phosphopantetheinyl transferase. Q9F4F7. Biochemical Sfp PPTase activity, qHTS. 310,000 compounds, 3.5% hits. Potency, µM, most hits filed as inhibitors;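 note: the enzyme is Sfp with the accession as filed and its product quenches rhodamine fluorescence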
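Fluorescence-quenching assay with 15 nM Sfp, 5 uM rhodamine-CoA and 12.5 uM BHQ-2-labelled ybbR peptide in pH 7.6 Hepes/MgCl2 buffer. Enzyme was pre-incubated with compound for 15 min at room temperature. Rate was taken from the 30-min fluorescence change (525/598 nm).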
JMJD2A Tudor = blocks the human JMJD2A Tudor domain; O75164; AlphaScreen JMJD2A-Tudor / H3K4me3 peptide binding; Potency, µM (top dose mostly 114 µM), actives largely listed as inhibitors; 390,000 compounds, 4.4% hits; AID 504339; note: nearly all actives have a fitted effect of over 50% in size
ALOX12 inh = ALOX12 (human) lipoxygenase inhibition; Potency, µM (titrated, usually from 108 µM), most hits filed as inhibitors; 580,000 compounds, 1.1% hits; AID 1671190; P18054; purified 12hLO, xylenol orange hydroperoxide absorbance
Target sequence (P18054 whole entry, looked up): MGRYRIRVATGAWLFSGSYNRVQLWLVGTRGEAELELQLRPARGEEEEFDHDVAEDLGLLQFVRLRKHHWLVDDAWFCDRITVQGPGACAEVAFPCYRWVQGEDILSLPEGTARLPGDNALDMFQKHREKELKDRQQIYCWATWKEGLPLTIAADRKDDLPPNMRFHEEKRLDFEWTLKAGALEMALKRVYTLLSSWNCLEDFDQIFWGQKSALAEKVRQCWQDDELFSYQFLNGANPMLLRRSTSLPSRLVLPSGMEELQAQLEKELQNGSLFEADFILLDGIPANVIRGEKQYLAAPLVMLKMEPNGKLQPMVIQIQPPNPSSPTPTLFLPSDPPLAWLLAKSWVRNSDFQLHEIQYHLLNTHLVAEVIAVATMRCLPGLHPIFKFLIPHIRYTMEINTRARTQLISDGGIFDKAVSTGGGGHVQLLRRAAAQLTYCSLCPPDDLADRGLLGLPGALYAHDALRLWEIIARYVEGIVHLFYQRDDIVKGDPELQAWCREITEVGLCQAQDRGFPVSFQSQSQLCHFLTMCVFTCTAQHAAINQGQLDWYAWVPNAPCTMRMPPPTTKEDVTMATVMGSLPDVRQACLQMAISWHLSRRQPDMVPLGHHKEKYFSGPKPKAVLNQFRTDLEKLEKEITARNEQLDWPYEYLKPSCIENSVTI
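Purified human 12hLO (150 nM final) in 25 mM Hepes, 0.01% Triton X-100, pH 7.0 was preincubated 15 min at room temperature with compound. Then 40 uM arachidonic acid was added, 30 min. Hydroperoxide was read by Fe-XO absorbance ratio 573/405 nm.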
HP1b binding inh = blocks HP1-beta chromodomain binding to methylated histone tails; P83916; AlphaScreen HP1-beta / biotin-H3K9me3 peptide binding; Potency, µM (top dose mostly 114 µM), hits mostly inhibitors; 390,000 compounds, 0.56% hits; AID 540317; note: nearly all actives have a fitted effect of over 70% in size
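Compound inhibition of the preformed complex between 50 nM HP1-beta and 50 nM biotinylated H3K9me3 peptide was read by AlphaScreen. Buffer was PBS pH 7.4 with 0.01% Tween-20. Incubations ran 30 min at room temperature, with 10 ug/mL donor/acceptor beads.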
JMJD2E inh-1 = JMJD2E demethylase inhibition by 8HQ compounds | JMJD2E demethylase, FDH-coupled NADH fluorescence | AID 493212 | shares compounds with BAZ2B block | Potency, µM (top dose mostly 57 µM), hits mostly inhibitors | 130 compounds, 89% hits
ME-1 prolif = inhibitors of ME-1 leukemia cell proliferation, CBFb-RUNX1 project | Potency, µM (doses to about 56.1 µM), hits mostly inhibitors | shares compounds with BAZ2B block | ME-1 cell proliferation, ATP luminescence, 48 h | 140 compounds, 20% hits | AID 504370
JMJD2E inh-2 = confirmation of inhibitors of human JMJD2E demethylase; Potency, µM (top dose mostly 56.8 µM), actives largely listed as inhibitors; Recombinant JMJD2E, FDH-coupled NADH fluorescence (FDH is formaldehyde dehydrogenase); shares compounds with JMJD2A Tudor; 140 compounds, 93% hits; AID 2677
FDH inh = FDH (Pseudomonas putida) inhibition counter-screen. shares compounds with JMJD2A Tudor. FDH enzyme assay, NADH fluorescence kinetic. Potency, µM (titrated, usually from 56.7 µM), hits mostly inhibitors. 140 compounds, 10% hits
JMJD2E MALDI inh = blocks demethylation by human JMJD2E in a MALDI-TOF-MS assay; shares compounds with JMJD2A Tudor; recombinant JMJD2E demethylation, MALDI-TOF-MS; Potency, µM, hits mostly inhibitors; 45 compounds, 90% hits;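 active = compounds whose IC50 for blocking JMJD2E demethylation is below 100 µM; inconclusive = dose dependent effect but IC50 above 100 µM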
Of the large screens only hits and unclear results are named; the others gave an inactive call (follow-up assays come after a bar, where shown). Unless noted, calls come from the whole dose curve; as a rule, active = well fitted curve in the direction sought with a large enough effect; inconclusive = small, poorly fitted or top-dose-only effect, or another doubt; inactive = no such curve, though single readings can be large; an effect the other way counts as inactive or inconclusive.

O=S(=O)(Nc1ccccc1O)c1cccc2cccnc12	G9a block inconclusive
CCOC(=O)c1ccccc1NC(=O)Nc1cccc(Cl)c1	none (no result: BAZ2B block, G9a block, Sfp inh, JMJD2A Tudor, HP1b binding inh)
CCCC(=O)Nc1nc2ccc(CCC(=O)N3CCN(c4ccccc4F)CC3)cc2s1	none (no result: BAZ2B block, G9a block, Sfp inh, JMJD2A Tudor, HP1b binding inh)
Brc1ccc(C2Nc3cccc4cccc(c34)N2)o1	BAZ2B block inconclusive, G9a block 20µM, Sfp inh inconclusive, JMJD2A Tudor inconclusive, HP1b binding inh inconclusive (no result: ALOX12 inh) | ME-1 prolif inactive
Cc1ccccc1NC(=S)N(CCN(C)C)C(C)c1ccccn1 (stereo not drawn)	BAZ2B block inconclusive | ME-1 prolif inactive
Oc1ccc(CNc2ccccc2Br)c2cccnc12	JMJD2A Tudor 50µM (no result: BAZ2B block, G9a block, Sfp inh, ALOX12 inh, HP1b binding inh) | JMJD2E inh-1 3.5µM | JMJD2E inh-2 3.5µM | FDH inh inactive | JMJD2E MALDI inh 24
O=C(c1ccccc1)c1coc2ccc(O)c(Cl)c12	G9a block inconclusive, Sfp inh inconclusive, ALOX12 inh inconclusive
Cc1c2c(c(O)c3c(O)cccc13)C(=O)O[C@H]2C1C(N(C)C)C(O)=C(C(N)=O)C(=O)[C@H]1O (stereo partly drawn)	Sfp inh inconclusive (no result: BAZ2B block, G9a block, JMJD2A Tudor, ALOX12 inh, HP1b binding inh) | ME-1 prolif inactive
Cc1ccc(C)c(C(O)Cn2ccn3nc(-c4cccs4)cc3c2=O)c1 (stereo not drawn)	none (no result: BAZ2B block, G9a block, Sfp inh, JMJD2A Tudor, HP1b binding inh)
COc1ccc(C2Sc3ccccc3N(CCN(C)C)C(=O)C2OC(C)=O)cc1 (stereo not drawn)	ALOX12 inh inconclusive (no result: BAZ2B block, JMJD2A Tudor, HP1b binding inh) | ME-1 prolif inactive
CCNc1ccc(S(=O)(=O)N(CC)CC)cc1NCc1c(F)cccc1Cl	none (no result: BAZ2B block, G9a block, Sfp inh, JMJD2A Tudor, HP1b binding inh)
Fc1ccc([C@H]2CCNCC2COc2ccc3c(c2)OCO3)cc1 (stereo partly drawn)	none (no result: BAZ2B block, JMJD2A Tudor, ALOX12 inh, HP1b binding inh) | ME-1 prolif inactive
O=C(c1cc(C2CC2)nn1-c1ccccc1)N1CCN(Cc2ccccc2)CC1	none (no result: BAZ2B block, G9a block, Sfp inh, JMJD2A Tudor, HP1b binding inh)
Cc1c(Cl)cccc1NC(=S)N(CCN(C)C)C(C)c1ccccn1 (stereo not drawn)	BAZ2B block 50µM | ME-1 prolif inactive
Cc1cc(C)cc(-n2ncc3c2NC(=O)CC32C(=O)Nc3ccc(C(C)C)cc32)c1 (stereo not drawn)	none (no result: BAZ2B block, G9a block, Sfp inh, JMJD2A Tudor, HP1b binding inh)
CCCCNc1c(-c2ccc(OC)c(Sc3ccc(OC)cc3)c2)nc2cnccn12	JMJD2A Tudor inconclusive (no result: BAZ2B block, G9a block, Sfp inh)
CCNC1=C(Cl)C(=O)c2ccccc2C1=O	BAZ2B block 35µM, G9a block inconclusive, JMJD2A Tudor 50µM, HP1b binding inh inconclusive | ME-1 prolif inconclusive
Oc1ccc(COc2cccc3ccccc23)c2cccnc12	BAZ2B block 56µM, G9a block inconclusive (no result: Sfp inh, JMJD2A Tudor, ALOX12 inh, HP1b binding inh) | JMJD2E inh-1 10µM | JMJD2E inh-2 10µM | FDH inh inactive
Oc1ccc(COC2CCCC2)c2cccnc12	BAZ2B block 13µM (no result: Sfp inh, JMJD2A Tudor, ALOX12 inh, HP1b binding inh) | JMJD2E inh-1 6.3µM | JMJD2E inh-2 6.3µM | FDH inh inactive
CC(=O)Oc1cc(-c2coc3cc(OC(C)=O)c(OC(C)=O)c(OC(C)=O)c3c2=O)cc(OC(C)=O)c1OC(C)=O	none (no result: BAZ2B block, JMJD2A Tudor, ALOX12 inh, HP1b binding inh) | ME-1 prolif inactive
Cc1ccc(-n2cc(C(=O)N3CCC(NC(=O)OC(C)(C)C)CC3)nn2)cc1C	none (no result: BAZ2B block, G9a block, Sfp inh, JMJD2A Tudor, HP1b binding inh)

Screens deposited in PubChem BioAssay by National Center for Advancing Translational Sciences (NCATS).
